High-throughput results as filed in PubChem.
The full list was thinned out, with hits kept by preference.
Tg IFNy HTS = T. gondii growth inhibition under IFN-gamma; Toxoplasma gondii growth in IFN-gamma-treated host cells; active compounds read low; activity change, negative = inhibition, % (test concentration not listed); hit rate 3.8% among 69,000; in the data active means activity change below about -70%, passing the limit was not always enough;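 further: host cells are HeLa cells infected with Toxoplasma gondii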
Numbers stand for hits; n = inactive; ! = not active in a repeat.

SMILES	Tg IFNy HTS
COc1ccc2[nH]nc(C(=O)N3C[C@H]4CC=C(C)C[C@H]4C3)c2c1	n
CCCCNc1nc(-c2nnc(-c3ccc(C)cc3)o2)nc2ccccc12	n
COc1ccc(C(=O)NCCc2csc(-c3ccc(Cl)cc3)n2)cc1	n
CCS(=O)(=O)N1CCC2(CC1)OC(=O)C(C)=C2C(=O)NCCOC	n
Nc1cc(-c2ccc(Cl)cc2)nc(N)n1	n
CCCn1ncc(C(=O)NCc2ccc(-c3noc(C)n3)cc2)c1C	n
CCC(C(=O)NCc1cc(Cl)c2c(c1)OCCCO2)n1nc(C)cc1C (stereo not given)	n
COc1ccc(C2c3[nH]c4ccccc4c3CCN2C(=O)CCC2CCCC2)cc1 (stereo not given)	n
CC(Cn1cc(Cl)cn1)C(=O)Nc1ccc(N2CCOCC2)c(F)c1 (stereo not given)	n
COCC(=O)N(C)CCOc1c(C)ccc(C)c1C	-78
CCc1cnc(N2CCC(Cc3nnc(SC)n3C)CC2)nc1	n
Cc1ccc(C)c(-c2noc(-c3c(O)c4ccc(F)cc4[nH]c3=O)n2)c1	n
COc1ccc(-c2nc3c(s2)CN(S(=O)(=O)c2ccc(OC)c(OC)c2)CC3)cc1	n
CC(C)Cc1cc(C(=O)NCc2cnn3ccccc23)n(C)n1	n
Cc1ccc(CSc2nnc3c(n2)[nH]c2ccc(Br)cc23)cc1	-80
COc1ccc2c(c1)NC1(CCN(S(=O)(=O)c3c(C)cc(C)cc3C)CC1)c1cccn1-2	n
NC(=O)c1csc(-c2ccc(F)cc2F)n1	-107
O=C1c2ccccc2-c2n[nH]c3cccc1c23	-90.9!
CC1(C)Cc2c(sc3ncnc(N)c23)CO1	n
COc1cccc(CNC(=O)CCC2CCCN(c3nc4ccccc4s3)C2)c1 (stereo not given)	n
COc1ccc2c(c1)CC/C2=N/OC(=O)c1cc(SC)ccc1Cl	-91
CC(CC(=O)Nc1nc(C(C)(C)C)cs1)n1cncn1 (stereo not given)	n
CN(C)C1CCN(C(=O)c2cnc(-c3noc4cc(-c5ccc(F)cc5)ccc34)s2)CC1	-82.0
Cc1ccc(C)c(S(=O)(=O)N2CCC3(CC2)c2ncc(-c4cccc(F)c4)n2CCN3C)c1	n
O=C1CC2(CCN(C(=O)NCc3ccc(F)cc3)CC2)Oc2ccccc21	n
SMILES	Tg IFNy HTS
COc1ccc2c(c1)CCc1c-2nc2ccccc2c1N1CCOCC1	-98
Cc1cccc(NC(=O)CN2C(=O)CCc3cc(S(=O)(=O)N4CCCCC4C)ccc32)c1C (stereo not given)	n
O=C(NCCc1csc(-c2ccc(F)cc2)n1)C(=O)Nc1ccc(F)cc1F	n
CCCCc1ncc(CN2CCCN(c3ccc(F)cc3)CC2)[nH]1	n
C(=C\c1cccc(N2CCNCC2)c1)/c1ccccc1	n
CC1(C)CC(CN2CCN(Cc3cccc(F)c3)CC2)CCO1 (stereo not given)	n
C[C@H]1[C@@H](O)O[C@@H]2O[C@@]3(C)CC[C@H]4[C@H](C)CC[C@@H]1[C@@]24OO3	-94
OC(c1ccccc1)C1CCN(CCc2ccccc2)CC1 (stereo not given)	n
CCc1ccc(-c2c(-c3ccccc3)ncn2CCS(C)(=O)=O)nc1	n
O=C(CN1CCC(c2ccccc2)CC1)Nc1cnn(Cc2cccc(F)c2)c1	n
CC(=O)Nc1ccc(Cl)c(C(=O)N2CCCC2c2nc(C(C)C)no2)c1 (stereo not given)	n
CS(=O)(=O)N1CCC2(CC1)CN(c1cccnc1)C(=O)CO2	n
Cc1ccc2cc(CO)c(Cl)nc2c1	n
Oc1ccc(O)c(Cc2nc3ccccc3s2)c1	-93
CCc1ccc(S(=O)(=O)N2Cc3c(CN4CCCCC4)nn(C)c3C2)cc1	n
FC(F)(F)c1ccc(-c2noc(/C=C/c3ccccc3)n2)cc1	n
CC(=O)N[C@@H]1C[C@H](Cc2ccccc2)O[C@H](c2c(Cl)nc3sccn23)C1	n
Cc1cc(NC(=O)N2CCC3(CC2)CC(=O)c2ccccc2O3)ccc1Br	-75
Cc1ccc(Cl)cc1NC(=O)C(=O)NCCc1sc(-c2ccccc2)nc1C	n
C=CCn1c(C(=O)NCc2ccccn2)cc2cc(S(=O)(=O)N(C)C)ccc21	n
O=C(CCC1CCCC1)N1CCc2c([nH]c3ccccc23)C1c1ccc(F)cc1 (stereo not given)	n
Cc1cc(C(=O)N2CC[C@@H]3OCCN(Cc4cccnc4)[C@@H]3C2)n[nH]1	n
Cn1ncc(Cl)c1-c1cc(C(=O)N[C@H](CN)Cc2cccc(F)c2)sc1Cl	-85.1
O=c1nc(Nc2ccc(OC(F)(F)F)cc2)c2ccccc2o1	n
COC(=O)Nc1nc2ccc(C(=O)c3ccccc3)cc2[nH]1	-79
SMILES	Tg IFNy HTS
Cn1cc(C(=O)NCc2cc(=O)n3c(n2)CNCCC3)cn1	n
Cc1ccc(-c2nc3c(s2)CN(S(=O)(=O)c2ccc(C)c(C)c2)CC3)cc1	n
CCNC(=O)c1c2c(N3CCN(C)CC3)ncnc2n2ccccc12	n
CC(C)(C)c1ccc(C(=O)N2CCCn3c2nc2ccccc2c3=O)cc1	n
CCOC(=O)c1oc2ccc(CNC3CCCCC3)c(Cl)c2c1C	n
Cc1nsc(NC(=O)NCc2cccc(-n3cncn3)c2)n1	n
Cc1oc2ccccc2c1CNC(=O)Nc1ccc(Br)cc1	n
Cc1cc(C)n(Cc2ccc(C(=O)N(C)C(C)c3nccs3)cc2)n1 (stereo not given)	n
CCc1ncc(CN2CCN(Cc3cccc(C)c3)CC2)cn1	n
O=C(C1CCNCC1)N1CCC(O)(Cn2ccc3ccncc32)CC1	n
CCCc1nccn1-c1cccc(N)n1	n
CCOc1ccc(C2c3[nH]c4ccccc4c3CCN2C(=O)COC)cc1 (stereo not given)	n
CCCCNc1c(C(=O)OC)c(=O)[nH]c2ccc(F)cc12	n
CCN(CC)c1nc2nonc2nc1Nc1cccc(Br)c1	-112.0
CCOC(=O)c1cc(C(=O)OC)c(C)nc1N1CCCN(Cc2ccc(F)cc2)CC1	-77
COc1ccccc1NC(=O)N1C[C@H](O)COC[C@H]2O[C@H](CC(=O)N3CCC(Cc4ccccc4)CC3)CC[C@@H]21	n
Cc1cc2ncc(-c3ccccc3)nc2cc1C	n
Cc1ccc(C(c2nnnn2C(C)(C)C)N2CCN(Cc3ccccc3)CC2)cc1 (stereo not given)	n
CN(C)c1ncc(CN2CCCC2c2nc(-c3ccccc3)no2)s1 (stereo not given)	n
COc1ccc(CCN(Cc2nc3ccccc3c(=O)[nH]2)C(=O)C(C)(C)C)cc1	n
Clc1ccc(/C=C2\CCCC3C2=NNC3c2ccc(Cl)cc2)cc1 (stereo not given)	-92
CCc1nccc(-c2c(-c3ccccc3)ncn2CC2(CO)CCOCC2)n1	-82.6
CSc1ccc(-c2noc(-c3nnn(Cc4nc(-c5cccc(C)c5)oc4C)c3C)n2)cc1	n
COc1ccc(CN2CCN3CCN(C)C(=O)C3C2)cc1F (stereo not given)	n
COc1ccc(-c2nc(NCc3ccc(C)o3)c3ccccc3n2)cc1	n
OC(CNC1Cc2ccccc2C1)COc1ccc(F)cc1 (stereo not given)	n
